# TDP-43 yeast inh – inhibitors of TDP-43 toxicity in yeast; 410,000 tested, 1.8% active; Potency, µM (top dose mostly 46.1 µM), for inactives: at the top dose growth rescue (activation), actives largely listed as activators; AID 652104; TDP-43 expressing yeast growth rescue, BacTiter-Glo, 24 h; note: potency is the fitted concentration of half-maximal effect; % of control where 0% means no effect; nearly all actives have a fitted effect of over 50% in size
#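 Readout is BacTiter-Glo luminescence of cell growth, so inhibitors register as activators. TDP-43-expressing yeast at OD600=0.02 in galactose medium, after raffinose pregrowth to mid-log, were incubated with compound for 24 hr at 30 deg C.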
# aSyn yeast inh – inhibitors of alpha-synuclein toxicity in yeast; Yeast expressing alpha-synuclein, growth rescue, BacTiter-Glo, 24 h; 370,000 tested, 0.14% active; Potency, µM (series often up to 46.1 µM), for inactives: top-dose growth rescue (activation), most hits filed as activators; note: potency is the fitted concentration of half-maximal effect; % of control where 0% means no effect; nearly all actives have a fitted effect of over 65% in size
#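 Readout is rescue of growth in alpha-synuclein-expressing yeast, so inhibitors of toxicity appear as activators. Growth after 24 hr at 30 deg C in galactose medium is quantified by luminescence.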
# CCT modulator – changes cytosolic chaperonin activity | purified chaperonin ATPase assay, HTRF ADP detection, 30 min | activity change, % (test concentration not listed), hits read low | 360,000 tested, 0.3% active | AID 651819; in the data active = activity change below about -30%; note: % is set by controls: 0 for no effect and ±100 for the full control effect
#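 Nucleotide hydrolysis assay: TRiC at 20–40 nM final (set by batch activity) with 10 uM ATP, 30 min at 37 °C, in presence of 76 uM compound. Detection by competitive ADP HTRF, 30 min ambient.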
# Abeta yeast res – restores growth of yeast expressing A-beta42 peptide | Potency, µM (series often up to 46.1 µM), most hits filed as activators | yeast expressing A-beta42, growth rescue, OD600, 48 h; response scale: 0% DMSO, 100% iron-clioquinol control | 410,000 tested, 0.063% active; note: potency is the fitted concentration of half-maximal effect; nearly all actives have a fitted effect of over 55% in size
#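 Yeast growth medium received pinned compounds, then yeast cells expressing toxic A-beta were added; plates incubated at 30 C for 48 hr. Growth read as absorbance at 600 nm, normalized to DMSO and equimolar FeCl3 plus clioquinol controls.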
# FUS suppressor – rescues growth of FUS-expressing yeast; S. cerevisiae FUS-expressing, growth rescue, OD600, 24 h; Potency, µM (doses to about 76.6 µM), actives largely listed as activators; 390,000 tested, 0.24% active; AID 1347120;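 note: potency is the fitted concentration of half-maximal effect; plate controls were DMSO vehicle for no effect and reference control for full effect; nearly all actives have a fitted effect of over 55% in size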
#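 Yeast expressing FUS under galactose induction, OD 0.005 in 2% galactose medium; compounds in a dilution series, 24 h at 30C. Growth rescue by absorbance at 600 nm; CP55940 positive control, DMSO negative.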
# Mm-Cpn inhibitor – M. maripaludis TRiC chaperonin inhibition; purified Mm-Cpn ATPase, ADP Transcreener TR-FRET; Potency, µM (doses to about 76.9 µM), for inactives: at the highest dose activity, negative = inhibition, actives largely listed as inhibitors; 330,000 tested, 0.031% active; AID 504842; note: potency is the fitted concentration of half-maximal effect; % is set by controls: 0 for no effect and ±100 for the full control effect; nearly all actives have a fitted effect of over 80% in size
#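 Measured: ADP formation by purified Mm-CPN. Conditions: 25 nM protein, 10 uM ATP, Tris pH 7.4 with Mg2+, K+ and DTT, 37°C for 30 min. Detection: Transcreener HTRF after 30 min at room temperature.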
# The depositor's hits bear a star; i = inactive; ? = inconclusive; . = not tested or not shown; [ ] = dose if it differs, or a comment. Most compounds without a hit are left out; they make up all but 2.3% or so of the library. Unless noted, calls come from the whole dose curve; as a rule, active = well fitted curve in the direction sought with a large enough effect; inconclusive = small, poorly fitted or top-dose-only effect, or another doubt; inactive = no such curve, though single readings can be large; an effect the other way counts as inactive or inconclusive.
SMILES,TDP-43 yeast inh,aSyn yeast inh,CCT modulator,Abeta yeast res,FUS suppressor,Mm-Cpn inhibitor
CCCC1(c2ccccc2)NC(=O)N(CC(=O)c2[nH]c(C)c(C(=O)OCC)c2C)C1=O (stereo not given),12%,-3%,0,i,22µM*,-3%
COC(=O)c1sccc1NC(=O)c1ccc(C)o1,4%,5%,0,i,i,1%
O=C(Nc1nc2ncccn2c1-c1ccccc1)c1ccc(F)cc1,.,.,.,.,i,.
CCc1cccc(C)c1NC(=O)c1cnn(-c2ccc(OC)cc2)c1C1CCN(C(=O)OC(C)(C)C)CC1,6%,.,.,i,22µM*,.
Cc1cccc(OCC(=O)NCc2ccc3c(c2)CCN3C(=O)c2ccccc2)c1,25µM*,.,.,i,?,.
O=C1NC(c2ccccc2)=C(c2ccc3ccccc3n2)C(c2ccccc2)N1 (stereo not given),-13%,-2%,1,i,i,2%
CCn1cc(Br)c(C(=O)Nc2ccc(Cl)cc2Cl)n1,4.5µM*,2%,0,i,i,2%
O=C(Nc1nc(Cc2ccccc2)c(Cc2ccccc2)n1Cc1ccccc1)c1ccccc1,.,.,.,.,i,.
N#CC(CC(=O)c1ccc(F)cc1)c1ccc2c(c1)OCO2 (stereo not given),11µM*,11%,-1,i,i,-2%
CCC(=O)Nc1ccc(NC(=O)CSc2nnnn2-c2ccc3c(c2)OCCO3)cc1,-18%,-7%,1,i,i,1%
Cn1c(N)c(C(=O)COC(=O)C2CCC(C(C)(C)C)CC2)c(=O)n(C)c1=O (stereo not given),35µM*,3%,-1,i[9.22 µM],i,0%
COc1cccc(CNC(=O)CCC(=O)N2CC(C)Sc3ccccc32)c1 (stereo not given),21%,.,.,i,i,.
COc1ccccc1NC(=O)c1cc(S(=O)(=O)N2CCCCCC2)ccc1F,11µM*,1%,-2,i,i,1%
Cc1ccc(-c2ccc(=O)n(Cc3cccc(Br)c3)n2)cc1,4%,22µM*,0,i,?,1%
COc1cccc(CNC(=S)OC2CCC23CCC(c2ccccc2)CC3)c1 (stereo not given),.,.,.,.,i,.
CN1CCN(CCCNC(=O)c2cc3c(-c4ccc(Cl)cc4)nn(C)c3s2)CC1,-8%,4%,-1,i,i,-2%
NC(=O)Cc1nc(-c2ccc(F)cc2)cs1,13%,1%,2,i,i,2%
O=C(c1cn(-c2ccc(Cl)c(Cl)c2)nn1)C1CC1,8.9µM*,10%,-2,i,i,2%
COc1ccccc1OC(C)C(=O)N1CCC(c2nc3ccccc3s2)CC1 (stereo not given),14µM*,.,.,i,i,.
CCOCCc1nnc(NC(=O)C(=O)c2cc(C)n(-c3cccc(C)c3)c2C)s1,35µM*,.,.,i,?,.
CC1CC1C(=O)Nc1nc(-c2ccccc2)cs1 (stereo not given),18µM*,-6%,1,i,i,2%
CCCCN=C1NN=C(c2ccc(C)c(C)c2)CS1,14µM*,-3%,-4,i,i,0%
Cn1c(NC(=O)c2ccc(F)cc2)nc2ccccc21,28µM*,-6%,-2,i,i,-3%
O=C(c1ccc(Sc2cccc(Cl)c2)c([N+](=O)[O-])c1)N1CCN(c2ccccn2)CC1,22µM*,?,-6,5µM*,i,0%
CCC(C)(C)n1nnnc1C(c1cc2cc(C)cc(C)c2[nH]c1=O)N1CCCC1 (stereo not given),-16%,-3%,-4,i,25µM*,-5%
SMILES,TDP-43 yeast inh,aSyn yeast inh,CCT modulator,Abeta yeast res,FUS suppressor,Mm-Cpn inhibitor
O=C(Nc1nc(-c2ccccc2)cs1)c1cccs1,13µM*,-30%,-1,i,i,-6%
O=S(=O)(N[C@@H]1CCCC[C@@H]1N1CCOCC1)c1ccc(Cl)cc1,.,.,.,.,i,.
CCCCc1ccc(Nc2ncnc3nc[nH]c23)cc1,16µM*,1%,1,i,i,0%
Cc1cc(C(=O)OCC(=O)NC2CCC(C)CC2)c(C)o1 (stereo not given),-4%,1%,1,i,.,1%
O=C(C1CCCN(S(=O)(=O)c2cccc3nonc23)C1)N1CCN(c2cccc(Cl)c2)CC1 (stereo not given),-27%,7%,-1,i,i,1%
COc1cc2nc(Cl)nc(NC3CCN(Cc4ccccc4)CC3)c2cc1OC,.,1%,.,.,.,.
COC(=O)c1ccc2nc(-c3cccc(Br)c3)c(Cc3ccccc3OC)n2c1,?,-3%,0,i,i,.
COc1ccc(Cl)cc1NC(=O)CN(C)CC(=O)Nc1ccccc1-c1ccccc1,?,10%,-1,i,i,2%
CC(C)(C)c1cc(NC(=O)COc2ccc(Br)cc2)n(-c2ccccc2)n1,20µM*,-3%,-1,i,i,0%
CN1C(=O)c2ccccc2N(C)C1c1cccs1 (stereo not given),14%,11%,-1,i,i,-4%
O=C(Nc1ccc2c(c1)OCCO2)c1cnn(-c2ccccc2)n1,18µM*,0%[1.84 µM],-4,i,i,-1%
COc1ccc([C@H]2CC(=O)C=C(c3cccc(C(F)(F)F)c3)C2)cc1,?,-5%,-2,i,i,2%
COc1ccc(CNC(=O)C2CCN(S(=O)(=O)c3c(C)noc3/C=C/c3ccccc3F)CC2)cc1,21%,.,.,i,i,.
Cc1cc(Cl)ccc1OCC(=O)NC(=S)Nc1ccccc1N1CCOCC1,-26%,3%,0,i,i,0%
Cc1cc(C(=O)N2CCN(c3cccc(Cl)c3)CC2)c2c(C)nn(-c3ccccc3Cl)c2n1,20µM*,.,.,i,?,.
CC(C)(N[C@@H](Cc1ccccc1)C(=O)NCC(c1ccccc1)c1ccccc1)C(=O)NC1CCCCC1,.,.,.,.,i,.
COc1ccc(N2CCN(C(=O)CSc3nnc4c(C)cc5cc(C)ccc5n34)CC2)cc1,?,3%,-1,i,.,3%
COc1cccc(OC)c1C1=CC(=O)C[C@H](c2ccc3c(c2)OCO3)C1,?,-6%,-3,i,i,-4%
O=S(=O)(c1ccc(Cl)cc1)N1CCN(c2nc(Nc3cc(Cl)ccc3O)nc3ccccc23)CC1,.,-20%[36.9 µM],.,.,.,.
CCOC(=O)C1=C(C)NC(C)=C(C(=O)OC)[C@H]1c1cccc([N+](=O)[O-])c1,.,1%,.,.,.,.
O=C(Nc1ccc(Br)cc1)OC1CC2CC1[C@H]1CCCCN1C2 (stereo not given in full),.,.,.,.,i,.
CCOC(=O)c1c(C)n(-c2ccc(OC)cc2)c2ccc(OC(=O)COc3ccccc3)cc12,17%,.,.,i,i,.
O=C(NCC1COCCO1)C1CCN(S(=O)(=O)c2ccc(Br)s2)CC1 (stereo not given),.,.,.,.,i,.
O=C(NCC1CCCO1)c1ccc(COc2ccccc2Br)cc1 (stereo not given),13µM*,-9%,-4,i,i,3%

# High-throughput results: PubChem BioAssay, National Center for Advancing Translational Sciences (NCATS)
